Assay outcomes deposited in PubChem BioAssay by National Center for Advancing Translational Sciences (NCATS).
This is a sample that favours compounds with a hit; in the whole collection about 18% have one here.
DT40 TDP1 no CPT: qHTS for Inhibitors of human tyrosyl-DNA phosphodiesterase 1 (TDP1): qHTS in cells in absence of CPT. AID 686978, 2013. Potency, µM (top dose mostly 46.2 µM), for the others: at the highest dose activity change, negative = growth inhibition, usual class: inhibitors. DT40 Tdp1-/- hTDP1 cells, no CPT, ATP luminescence, 48 h. 420,000 tested, 15% active; further: potency means the concentration at half of the fitted maximal effect; nearly all actives have a fitted effect of over 55% in size
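A cellular qHTS used chicken DT40 cells lacking endogenous Tdp1 but carrying stably transfected human TDP1. Compounds were applied without camptothecin, and cell growth kinetics were judged by ATP-dependent luminescence after ≥48 hr.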
Six1-Eya2 blk: Six1/Eya2 interaction inhibition; activity change, % (no concentration beside the values); Q15475+O00167; 360,000 tested, 0.56% active; AlphaScreen GST-Six1/His-Eya2 binding, biochemical; hits give low values; in the data active means activity change below about -65%; inconclusive means mostly about -30% to -63%
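Compounds are tested against tagged Six1 and Eya2 proteins bridged by glutathione donor and nickel acceptor beads; after a one-hour incubation at 37 °C without light, AlphaScreen emission is recorded.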
DT40 TDP1 CPT: growth inhibition of DT40 Tdp1-/-;hTDP1 cells with camptothecin (screen for TDP1 inhibitors) | 420,000 tested, 12% active | Potency, µM (highest dose often 46.2 µM), without a hit: at the top dose activity change, negative = growth inhibition, hits mostly inhibitors | chicken DT40 Tdp1-/-;hTDP1 cells + 20 nM CPT, ATP luminescence, 48 h | AID 686979; further: potency means the concentration at half of the fitted maximal effect; nearly all actives have a fitted effect of over 55% in size
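Cell growth measured by CellTiter-Glo luminescence after a minimum 48 h, 37 C compound exposure with 20 nM CPT in Tdp1-knockout DT40 cells stably expressing hTDP1, seeded 400/well; qHTS titration format.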
IL1B secr inh: inflammasome signaling inhibition, IL-1 beta readout. THP-1 LPS/ATP IL-1B secretion, AlphaLISA, 16 h; hits give low values. activity change, % at 57.5 µM. 360,000 tested, 4.7% active. AID 743279; in the data active means activity change below about -50%; inconclusive means mostly about -30% to -49%
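Secreted IL-1B measured by AlphaLISA bead assay after 16 h compound exposure of THP-1 cells; compounds (final up to 57.5 uM) added 1 h before LPS (250 ng/mL) and ATP (1.25 mM) stimulation; lower signal means less secretion.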
TDP1 inh: inhibitors of human tyrosyl-DNA phosphodiesterase TDP1 | Q9NUW8 | recombinant TDP1, AlphaScreen DNA substrate cleavage | Potency, µM (doses to about 130 µM), inactives show at the highest dose activity change, negative = inhibition, most hits filed as inhibitors | 350,000 tested, 0.28% active; further: potency means the concentration at half of the fitted maximal effect; nearly all actives have a fitted effect of over 40% in size
Target sequence (Q9NUW8 whole entry, looked up): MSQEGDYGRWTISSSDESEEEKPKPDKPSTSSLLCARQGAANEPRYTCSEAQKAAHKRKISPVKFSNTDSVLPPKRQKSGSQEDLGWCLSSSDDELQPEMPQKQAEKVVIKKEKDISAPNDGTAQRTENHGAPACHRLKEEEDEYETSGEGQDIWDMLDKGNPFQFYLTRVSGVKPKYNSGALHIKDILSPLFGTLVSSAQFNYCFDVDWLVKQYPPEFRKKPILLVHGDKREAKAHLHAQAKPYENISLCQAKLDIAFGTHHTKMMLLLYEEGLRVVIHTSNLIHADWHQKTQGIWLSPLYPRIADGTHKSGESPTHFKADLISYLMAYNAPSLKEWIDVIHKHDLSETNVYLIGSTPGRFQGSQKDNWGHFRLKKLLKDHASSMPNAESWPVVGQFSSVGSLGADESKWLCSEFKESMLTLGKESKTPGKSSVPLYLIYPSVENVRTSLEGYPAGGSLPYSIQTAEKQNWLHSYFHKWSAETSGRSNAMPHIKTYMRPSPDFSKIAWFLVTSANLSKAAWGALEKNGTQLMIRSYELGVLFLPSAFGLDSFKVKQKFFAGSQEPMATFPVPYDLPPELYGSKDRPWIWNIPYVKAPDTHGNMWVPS
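E. coli-derived human Tdp1, 1 nM final. Cpd preinc 15 min RT; substrate 15 nM final, 5 min RT; AS bead mix 10 ug/ml final, 10 min RT. Signal loss = tyrosine-FITC cleavage. No-enzyme wells = max signal.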
CtBP-E1A blk: blocks the CtBP interaction with E1A. AlphaScreen GST-E1A/His-CtBP binding, 1536-well; hits give low values. activity change, % (concentration not given with the values). 340,000 tested, 0.49% active; in the data active means activity change below about -65%; inconclusive means mostly about -30% to -63%
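Protein mix (5X: 125 nM each GST-E1A, His-CtBP) was incubated with pinned compound 2 h at 37 deg C in dark, in 50 mM Tris pH 8.0 buffer with 300 mM NaCl. Glutathione donor and nickel acceptor beads followed; AlphaScreen signal read after 1 h.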
* marks the source's active call; other numbers are inactive results; ? = inconclusive; . = not tested or not shown; [ ] = dose if it differs, or a comment. Unless noted, the call rests on the fitted dose curve; in most records, active means well fitted curve in the direction sought with a large enough effect; inconclusive means small, poorly fitted or top-dose-only effect, or another doubt; inactive means no such curve, though single readings can be large; an effect the other way counts as inactive or inconclusive. On the % scale 0 is the no-effect control and ±100 the full control effect.

SMILES	DT40 TDP1 no CPT	Six1-Eya2 blk	DT40 TDP1 CPT	IL1B secr inh	TDP1 inh	CtBP-E1A blk
C=CC[C@@H](CC(=O)N(CCO)Cc1ccccc1)C(=O)N[C@@H](COC(=O)[C@@H](CC=C)Cc1ccc(F)cc1)Cc1c[nH]c2ccccc12	16.4µM*	-20.8	?	-52.0*	3.9%	.
O=C(Nc1ccc(C(=O)N2CCCCC2)cc1)C1CCC1	-22.3%	-6.1	?	-14.1	.	11.3
COc1cc(O)c(C(CCN2CCCCC2)c2cc(OC)c(OC)c(OC)c2)c(OC)c1 (stereo not drawn)	-23.9%	0.8	?	-25.6	3.8%	0.0
CN(C)CCN(Cc1ccco1)C(=O)c1oc2ccccc2c1NC(=O)COc1ccccc1	-1.0%	-12.9	?	-50.4*	6.5%	-14.7
O=C(O)c1cc2ccc3ccccc3c2[nH]1	-2.2%	-1.6	-29.0%	33.5	-1.3%	8.0
NNC(=O)CNc1cccc(Br)c1	-25.3%	4.0	-3.8%	-22.6	.	.
COc1ccc(C(=O)O)cc1S(=O)(=O)N1CCCc2ccccc21	-2.7%	5.3	8.1%	35.5	.	.
Cc1cc2nc3c(=O)[nH]c(=S)[nH]c3nc2cc1NC(=O)C(F)(F)F	?	?	?	-15.4	.	?
O=C(Nc1ncccc1O)c1ccc(Oc2ccccc2)cc1	?	-12.3	?	15.8	-1.3%	-4.2
CCCN1C(=O)S/C(=C\c2ccc(N3CCOCC3)cc2C)C1=O	.	.	.	.	2.0%	.
CCCCNC(=O)O[C@H]1C[C@@H]2CCN3C(=O)CCC[C@H]([C@H]1Cc1ccccc1)[C@H]23	?	-21.6	-0.1%	-0.3	.	-5.5
O=C(NCc1ccccc1)C1CCN(S(=O)(=O)c2ccc3c(c2)CCCN3C(=O)C2CCC2)CC1	?	.	16.4µM*	.	3.3%	.
COc1ccc(C(O)c2nccn2Cc2ccccc2)cc1 (stereo not drawn)	-14.4%	-0.1	-29.2%	-9.9	3.4%	-1.6
COc1cc(OC)cc(-c2c(-c3ccc(F)cc3)c3cc(-c4ccc5[nH]ccc5c4)ccc3n2C)c1	?	-4.4	29.1µM*	-18.6	1.9%	-10.3
CCN(CC)CCNc1ccnc2cc(Cl)ccc12	-21.8%	5.0	-21.0%	-55.6*	0.0%	0.0
COc1cc(-c2noc(C3CCCN(C(=O)c4c(F)cccc4F)C3)n2)cc(OC)c1OC (stereo not drawn)	20.6µM*	0.0	?	-15.9	.	-4.0
Cc1ccccc1-c1noc(-c2ccccc2C(=O)NCC2CCCO2)n1 (stereo not drawn)	18.4µM*	1.9	?	4.6	-1.4%	5.6
Cc1ccc(CNC(=O)c2c3c(nc4ccccc24)C(=O)N(C2CCCCC2)C3)cc1	16.4µM*	.	?	.	7.1%	.
Cc1onc(-c2ccccc2)c1C(=O)N/N=C/c1cc(Br)c(O)c(Br)c1	?	-8.8	?	11.6	4.3%	0.6
Cc1cc(C)c(C)c(OCC(=O)O/N=C(\N)c2cccnc2)c1	?	-3.5	-30.6%	2.4	-3.5%	-22.0
CC(C)n1nc(C(=O)Nc2nc3ccc(S(C)(=O)=O)cc3s2)c2ccccc2c1=O	-14.3%	3.3	-13.7%	4.0	9.5%	3.0
CCCCNC(=O)CCn1nc(-c2ccc(Cl)cc2)c2ccccc2c1=O	?	-8.1	?	?	2.7%	-14.8
CCc1nc2ccccc2n1CC(=O)OCC(=O)N(CC(C)C)c1c(N)n(Cc2ccccc2)c(=O)[nH]c1=O	3.5%	-0.5	-14.6%	6.7	-9.5%[0.505 µM]	2.5
Fc1ccc(Nc2c(-c3c[nH]c4ccccc34)nc3ccccn23)cc1	20.6µM*	.	16.4µM*	.	11.8%	.
COC(=O)c1c(-c2ccc(Cl)cc2)noc1N1CCN(c2cccc(C(F)(F)F)c2)CC1	23.1µM*	.	14.6µM*	.	-2.7%	.
SMILES	DT40 TDP1 no CPT	Six1-Eya2 blk	DT40 TDP1 CPT	IL1B secr inh	TDP1 inh	CtBP-E1A blk
COc1ccccc1NC(=O)CSc1nnc2c3ccccc3n(C(C)C)c2n1	4.61µM*	.	3.66µM*	.	.	.
O=C(O)c1ccc(OCCN2CCCC2=O)cc1	-6.6%	12.3	5.8%	4.4	3.6%	4.9
COc1ccc(C(=O)c2ccc(OC)cc2OC)cc1	5.8µM*	2.3	-102.5%	34.3	1.3%	7.0
Nc1ccc(CCS(N)(=O)=O)cc1	-17.8%	3.1	-5.5%	0.0	2.0%	3.2
Cc1ccc2c(=O)cc(C(=O)Nc3ccc(S(=O)(=O)N(C)Cc4ccccc4)cc3)oc2c1C	3.26µM*	.	4.11µM*	.	2.5%	.
O=C(OCC(O)COC(=O)c1cccnc1)c1cccnc1	7.1%	-10.7	-4.0%	14.4	4.1%	.
O=C(CN1CCN(S(=O)(=O)c2ccc(Br)cc2)CC1)c1ccc(O)c(O)c1	7.31µM*	-8.0	18.4µM*	3.4	3.8%	.
CCC(=O)Nc1cccc(C(=O)/C=C/c2ccc(F)cc2)c1	2.59µM*	-7.2	4.61µM*	-80.1*	2.6%	0.0
CC(C)[C@H](NC(=O)c1ccc(C(C)(C)C)cc1)C(=O)Nc1nnc(C2CC2)s1	?	-6.1	23.1µM*	-3.3	4.5%	10.6
O=C(COC(=O)C1CC2CCCC(C1)C2=O)Nc1nc(-c2ccc(F)c(F)c2)cs1 (stereo not drawn)	?	-1.2	?	-5.1	0.3%	-19.0
Cc1ccc(Cn2c(=O)n(Cc3ccco3)c(=O)c3oc4ccccc4c32)cc1	-9.6%	.	-6.1%	.	-2.6%	.
Cc1ccc(-c2noc(C3CCCN(C(=O)c4ccccc4Br)C3)n2)cc1 (stereo not drawn)	20.6µM*	-0.4	?	5.2	.	.
O=C(CCSCCc1ccccn1)Nc1ccccc1C(F)(F)F	-26.4%	.	-2.2%	.	-0.9%	.
Cc1nc(-c2cccc(NC(=O)c3ccc(-n4nccc4C)cc3)c2)cs1	20.6µM*	-11.4	?	-83.8*	2.7%	2.3
Cc1c(Cl)cccc1NC(=O)Nc1ccn(C)n1	-16.3%	-3.2	-0.5%	-7.9	0.2%	12.7
COc1cccc(-n2c(SCC(=O)N3CCOCC3)nc3c([nH]c4ccccc43)c2=O)c1	-18.1%	-0.5	-11.8%	-21.1	.	9.1
COc1ccc(-c2nc(S(=O)(=O)c3ccccc3)c(N3CCC(C)CC3)o2)cc1	11.6µM*	.	20.6µM*	.	2.1%	.
COc1ccc(C(=O)OCC(=O)Nc2sccc2C(N)=O)cc1OC	?	-3.0	?	2.9	0.0%	-10.1
